The results in this text go back to PubChem BioAssay (NCATS).

Records with an inconclusive call do not appear. Where a call stands in place of a potency, no number is given. Activity calls are given as the source filed them. Calls come from the whole dose curve; as a rule, active = well fitted cell-killing curve with a large enough effect; inconclusive = small, poorly fitted or top-dose-only effect, or effect the other way; inactive = flat fitted curve, though single readings scatter. Where a SMILES comes first, the peptide text is derived from it. The star is where a group is joined. PhAc = O=C(Cc1ccccc1)*

The test relates to Es-2. Briefly: Primary qHTS to identify gynecologic anti-cancer compounds using libraries of approved drugs and bioactive compounds (AID 1345084). Note: nearly all actives have a fitted effect of over 55% in size. The note with it: Gynecologic cancer cell panel viability, ATPlite luminescence, 48 h; series mostly up to 57.5 µM. In a few lines:
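Five-concentration response, 48 h; readout is ATP-driven luciferase luminescence.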
In general terms: In qHTS, concentration-response curves come from the screen itself.
For `COC1CC(O[C@H]2CC[C@@]3(C)C(=CC[C@]4(O)C3[C@H](O)[C@@H](O)[C@]3(C)[C@@H]([C@H](C)O)CC[C@@]34O)C2)OC(C)C1OC1CC(OC)C(OC2CC(OC)C(OC3OC(C)C(OC4OC(CO)C(O)C(O)C4O)C(OC)C3O)C(C)O2)C(C)O1` (some centres undefined), the activity change, negative = cytotoxicity is 5.18% [at 11.6 µM] (inactive).

Take `C=C1CCC2[C@](C)(CO)CCC[C@@]2(C)[C@@H]1CCC1=CCOC1=O` (some centres undefined): the Potency result was “inactive”.

In the case of `C=C1CCC[C@]2(C)CC[C@@](O)(C(=C)C(=O)O)C[C@@H]12`, the Potency result was “inactive”.

For the compound `CC1CC(=O)[C@]2(O)C(C(=O)OCCc3ccc(O)cc3)=CO[C@@H](O[C@@H]3O[C@H](CO)[C@@H](O)[C@H](O)[C@H]3O)[C@H]12` (some centres undefined), the Potency result was “inactive”.

Regarding `COC(=O)C1=COC(O[C@@H]2O[C@H](CO)[C@@H](O)[C@H](O)[C@H]2O)[C@@H]2[C@@](C)(O)[C@@H](OC(=O)/C=C/c3ccccc3)C[C@]12O` (some centres undefined), the Potency entry is “inactive”.

For the compound `CCC[C@H](N[C@@H](C)C(=O)N1[C@H](C(=O)O)C[C@@H]2CCCC[C@@H]21)C(=O)O`, the Potency result is “inactive”.

As to `CC1OC(OC2C(OC(=O)[C@]34CCC(C)(C)C[C@H]3C3=CCC5[C@@]6(C)CC[C@H](OC7OC(C(=O)O)C(O)C(O)C7O)C(C)(C)C6CC[C@@]5(C)[C@]3(C)CC4O)OC(CO)C2O)C(O)C(O)C1OC1OCC(O)C(O)C1O` (some centres undefined), the activity change, negative = cytotoxicity is -0.633% [at 11.6 µM] (inactive).

As for `CCOC(=O)CNC(=O)[C@@H]1CCCN1C(=O)Cc1ccccc1` (PhAc-Pro-Gly-OEt), the Potency entry is “inactive”.

With `C/C(=C\CC[C@H](CO)[C@@H]1CC[C@]2(C)C3=C(CC[C@@]12C)[C@@]1(C)CCC(=O)C(C)(C)C1CC3)C(=O)O` (some centres undefined), the Potency entry was “inactive”.
